These results are taken from PubChem BioAssay.

Several values for one entry are separate records, joined by “and”; a condition that tells them apart may be missing. Identical values can stand only once. Activity calls are given as the source filed them.

A short description of assay [1]: optical density shifts of acrAB sulA E. coli – strain DRC41, OD650, 48 h, E. coli filamentation inducer project, primary screen (AID 1152).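 Note: E. coli MC1000 strain DRC41 lacking acrAB efflux pump and sulA.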 The note with it: higher = more signal, called active from +8 up or from −8 down.
Assay [2] is described as follows: probe aLefty1 binding on compound microarray – biochemical, small-molecule microarray, 635/667 nm fluorescence, primary screen (AID 1153).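 Note: score merges spot fluorescence with signal-to-noise ratio from the scanned slide images.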 The settings on record: higher = more signal.
A short description of assay [3]: plasmodial surface anion channel blockers, osmotic lysis – cell-based, P. falciparum Indochina, OD700, 1 h, primary screen (AID 1154). The note with it: P. falciparum Indochina infected RBC osmotic lysis, higher = more signal, called active from +8 up or from −8 down.
Assay [4] is described as follows: plasmodial surface anion channel blockers, osmotic lysis – cell-based, P. falciparum Indochina, OD700, 2 h, primary screen (AID 1155).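 Note: lysis reports solute entry through the parasite surface anion channel PSAC.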 The settings on record: P. falciparum Indochina infected erythrocytes, higher = more signal, called active from +8 up or from −8 down.
Assay [5] is described as follows: changes in parasitized red cell lysis, either direction – P. falciparum Indochina, OD700, 3 h, PSAC antagonist project, primary screen (AID 1156). The settings on record: P. falciparum-infected erythrocytes, osmotic lysis, higher = more signal, called active from +8 up or from −8 down.
Assay [6] in a line: plasmodial surface anion channel blockers, osmotic lysis – cell-based, P. falciparum Indochina, OD700, 18 h, primary screen (AID 1157). The settings on record: P. falciparum Indochina infected erythrocytes, osmotic lysis OD700, 18 h; higher = more signal, called active from +8 up or from −8 down.
Assay [7] can be described thus: S6 kinase pathway phospho-S6 level changes – cell-based, A549, cytoblot, luminescence, serum-stimulated, primary screen (AID 1158).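 Note: serum-stimulated A549 lung adenocarcinoma cells; signal is phosphorylated S6 detected by cytoblot immunostaining with HRP secondary.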 The note with it: 5 h, higher = more signal.
The target of assay [8] is NADPH oxidase 2 (Homo sapiens) (UniProt P04839). Kind of assay: compounds shifting NOX2 Amplex Red fluorescence – cell-based, HEK293-NOX2, PMA-stimulated, NOX inhibitor project, primary screen (AID 1159). Note: test concentration not given here. The note with it: 45 min, higher = more signal, called active from +8 up or from −8 down.
The target in assay [9] is NADPH oxidase 4 (Homo sapiens) (UniProt Q9NPH5). Nature of the assay: compounds shifting NOX4 Amplex Red fluorescence – cell-based, HEK293-NOX4, tetracycline-induced, NOX inhibitor project, primary screen (AID 1160). The settings on record: HEK293-NOX4, Amplex Red H2O2 fluorescence, 45 min; higher = more signal, called active from +8 up or from −8 down.
Assay [10] deals with NADPH oxidase 5 (Homo sapiens) (UniProt Q96PH1). Nature of the assay: compounds shifting NOX5 Amplex Red fluorescence – cell-based, HEK293-NOX5, NOX inhibitor project, primary screen (AID 1161). The note with it: HEK293-NOX5, ionomycin, 45 min, higher = more signal.
Assay [11] in a line: compound effects on lung adenocarcinoma cell viability – A549, calcein-AM fluorescence, 48 h, basal, profiling panel (AID 1162). Note: test concentration not given here. The note with it: higher = more signal.
Assay [12] can be described thus: compound effects on differentiated 3T3-L1 adipocyte viability – cell-based, 3T3-L1 adipocytes, calcein-AM fluorescence, 48 h, basal, profiling panel (AID 1163). Note: test concentration not given here. The note with it: 3T3-L1 adipocytes viability, higher = more signal.
A short description of assay [13]: compound effects on hepatocellular carcinoma cell viability – HepG2, calcein-AM fluorescence, 48 h, basal, profiling panel (AID 1164). Note: test concentration not given here. The settings on record: higher = more signal.
Assay [14] in a line: compound effects on multiple myeloma cell viability – MM1S, calcein-AM fluorescence, 48 h, basal, profiling panel (AID 1165).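 Note: viability of MM1S multiple myeloma cells under basal unstimulated conditions; test concentration not given here.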 The settings on record: higher = more signal.
The nature of assay [15]: calcein-AM signal in unstimulated myeloma cells – cell-based, calcein-AM fluorescence, 48 h, PK04 Diversity Set, profiling panel (AID 1166).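 Note: cells grown under basal conditions without added stimulus; test concentration not given here.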 The settings on record: RPMI8226 myeloma viability, higher = more signal.
A short description of assay [16]: JC-1 mitochondrial signal, unstimulated HepG2 cells – cell-based, JC-1 fluorescence, 24 h, 100 nL compound, profiling panel (AID 1167). Note: test concentration not given here. The note with it: HepG2 mitochondrial potential, higher = more signal.
Assay [17] is described as follows: JC-1 mitochondrial signal, unstimulated adipocytes – cell-based, JC-1 fluorescence, 3T3-L1 adipocytes, 24 h, 100 nL compound, profiling panel (AID 1168). Note: test concentration not given here. The settings on record: JC-1 mitochondrial fluorescence, higher = more signal, called active from +8 up or from −8 down.
Assay [18] can be described thus: JC-1 mitochondrial signal, unstimulated myeloma cells – cell-based, JC-1 fluorescence, RPMI8226, 24 h, 100 nL compound, profiling panel (AID 1169). Note: test concentration not given here. The settings on record: JC-1 mitochondrial potential fluorescence, higher = more signal.
The nature of assay [19]: JC-1 mitochondrial signal, unstimulated MM1S myeloma – cell-based, JC-1 fluorescence, 24 h, 100 nL compound, profiling panel (AID 1170). Note: test concentration not given here. The note with it: MM1S mitochondrial potential, higher = more signal.
Assay [20] in a line: resazurin metabolic signal in A549 cells – cell-based, resazurin fluorescence, 24 h, PK04 Diversity Set, profiling panel (AID 1171). Note: test concentration not given here. The note with it: A549 viability, higher = more signal, called active from +8 up or from −8 down. Background: Resazurin is reduced to fluorescent resorufin, in cell work by metabolically active cells.

Sequence of NADPH oxidase 5 (Homo sapiens) (Q96PH1 whole entry, looked up): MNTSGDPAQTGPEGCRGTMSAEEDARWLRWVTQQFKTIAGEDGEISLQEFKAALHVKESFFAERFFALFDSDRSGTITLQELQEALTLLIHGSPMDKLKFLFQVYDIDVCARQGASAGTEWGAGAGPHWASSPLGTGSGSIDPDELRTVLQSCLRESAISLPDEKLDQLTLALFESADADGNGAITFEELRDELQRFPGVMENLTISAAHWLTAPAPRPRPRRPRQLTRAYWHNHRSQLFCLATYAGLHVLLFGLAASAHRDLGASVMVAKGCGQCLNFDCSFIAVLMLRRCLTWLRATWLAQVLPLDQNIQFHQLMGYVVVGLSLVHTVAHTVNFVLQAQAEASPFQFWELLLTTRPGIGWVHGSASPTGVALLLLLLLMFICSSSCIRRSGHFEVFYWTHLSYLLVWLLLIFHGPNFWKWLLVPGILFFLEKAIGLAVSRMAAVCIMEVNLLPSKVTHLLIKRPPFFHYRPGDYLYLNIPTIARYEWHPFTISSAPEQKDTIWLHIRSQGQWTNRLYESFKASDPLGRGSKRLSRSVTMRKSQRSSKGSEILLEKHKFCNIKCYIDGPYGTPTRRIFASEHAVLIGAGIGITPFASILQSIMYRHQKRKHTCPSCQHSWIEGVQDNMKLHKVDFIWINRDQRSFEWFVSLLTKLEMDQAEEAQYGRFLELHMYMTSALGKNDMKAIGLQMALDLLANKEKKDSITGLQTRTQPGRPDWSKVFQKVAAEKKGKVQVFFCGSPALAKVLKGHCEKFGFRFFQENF
Sequence of NADPH oxidase 2 (Homo sapiens) (P04839 whole entry, looked up): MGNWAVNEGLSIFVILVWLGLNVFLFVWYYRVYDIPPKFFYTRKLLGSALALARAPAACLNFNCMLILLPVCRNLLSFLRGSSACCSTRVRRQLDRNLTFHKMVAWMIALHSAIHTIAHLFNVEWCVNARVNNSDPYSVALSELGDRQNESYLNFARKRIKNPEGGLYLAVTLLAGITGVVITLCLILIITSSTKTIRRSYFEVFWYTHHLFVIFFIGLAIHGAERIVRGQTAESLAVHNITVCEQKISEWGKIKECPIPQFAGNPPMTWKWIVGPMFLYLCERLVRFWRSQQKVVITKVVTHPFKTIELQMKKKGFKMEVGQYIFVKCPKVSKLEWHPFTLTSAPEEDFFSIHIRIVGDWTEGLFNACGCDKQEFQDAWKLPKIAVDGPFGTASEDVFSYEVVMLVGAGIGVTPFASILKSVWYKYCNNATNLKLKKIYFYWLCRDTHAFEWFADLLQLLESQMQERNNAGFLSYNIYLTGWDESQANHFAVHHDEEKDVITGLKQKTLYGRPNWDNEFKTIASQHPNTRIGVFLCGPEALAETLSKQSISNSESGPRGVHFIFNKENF
Sequence of NADPH oxidase 4 (Homo sapiens) (Q9NPH5 whole entry, looked up): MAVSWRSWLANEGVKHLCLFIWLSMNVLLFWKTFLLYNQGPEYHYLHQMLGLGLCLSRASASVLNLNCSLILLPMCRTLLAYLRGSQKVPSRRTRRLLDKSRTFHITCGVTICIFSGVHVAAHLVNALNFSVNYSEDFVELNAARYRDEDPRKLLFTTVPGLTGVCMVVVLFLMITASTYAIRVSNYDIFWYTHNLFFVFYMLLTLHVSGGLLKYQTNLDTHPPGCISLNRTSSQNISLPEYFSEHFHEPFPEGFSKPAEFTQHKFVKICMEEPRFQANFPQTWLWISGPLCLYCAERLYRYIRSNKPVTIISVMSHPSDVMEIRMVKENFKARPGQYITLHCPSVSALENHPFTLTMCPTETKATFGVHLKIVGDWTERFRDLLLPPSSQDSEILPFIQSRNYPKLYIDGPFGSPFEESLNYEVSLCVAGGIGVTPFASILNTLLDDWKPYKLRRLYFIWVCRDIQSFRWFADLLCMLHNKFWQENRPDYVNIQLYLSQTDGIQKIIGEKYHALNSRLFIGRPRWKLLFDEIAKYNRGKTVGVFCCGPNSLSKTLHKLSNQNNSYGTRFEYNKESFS

With `C=CCN(CCCCC)C(=O)C1N(CCOCCO)C(=O)C2C(C(=O)O)C3C=CC21O3` (stereo not given), the z-score is -0.657 (inactive) and -0.678 (inactive) in assay [1]; -0.326 (inactive) and 0.243 (inactive) in assay [3]; -0.438 (inactive) and -0.392 (inactive) in assay [4]; -0.661 (inactive) and -0.448 (inactive) in [5]; 0.0613 (inactive) and -0.159 (inactive) in assay [6]; -0.192 and 0.359 in assay [7]. Further, the z-score in assay [8] is 0.347 (inactive) and 0.481 (inactive); in assay [9] it was -1.7 (inactive) and -1.87 (inactive); in assay [10], 0.569 and 0.0493; in [11], -0.178 and -0.126; in [12], 0.21 and -0.603; in assay [13] it was -0.499 and -0.87. In addition, the z-score was 0.226 and 1.03 in assay [14]; -0.361 and 0.133 in [15]; -0.562 and -0.928 in assay [16]; -0.279 (inactive) and -0.227 (inactive) in assay [17]; 0.252 and 0.715 in assay [18]; 0.377 and 0.103 in assay [19]. Besides, in assay [20], the z-score was -0.529 (inactive) and -1.03 (inactive). The composite z-score in [2] was -0.0518 and -0.0061.
Regarding `COC(=O)C1=C(C)N(Cc2ccccc2)C2=C3C(=O)CCC[C@@H]3[C@@](O)(C(=O)OC)C(=O)N2[C@@H]1c1ccccc1`, the z-score in assay [1] was 0.941 (inactive) and 1.15 (inactive); in assay [3], -0.0542 (inactive) and 0.644 (inactive); in [4], 0.23 (inactive) and -0.736 (inactive); in [5], -0.689 (inactive) and 0.924 (inactive); in assay [6] it was 0.249 (inactive) and -0.767 (inactive); in [7], -0.0885 and 0.778. The z-score in assay [8] was 1.08 (inactive) and -0.368 (inactive); in assay [9], -0.0562 (inactive) and 0.13 (inactive); in assay [10] it was -0.0435 and -0.704; in [11], 0.941 and 0.383; in assay [12], 0.662 and -0.219; in assay [13], 0.408 and -0.0984. The z-score is -2.99 in assay [14]; 0.28 and -2.5 in [15]; 1.07 and -0.0794 in assay [16]; -0.512 (inactive) and 0.739 (inactive) in assay [17]; 0.0423 and -0.467 in assay [18]; 1.36 and -0.505 in [19]. In addition, the z-score in [20] is 0.477 (inactive) and 0.238 (inactive). In [2], the composite z-score was -0.0275 and 0.106.
Consider `C#CCCCON=C1C[C@@H](O)[C@@H](O)[C@@H]2[C@@H]3C(=O)N(C4CCCCC4)C(=O)[C@@H]3CC[C@H]12`, for which the z-score in assay [1] is 0.747 (inactive); in [3], 0.869 (inactive); in [4], -0.68 (inactive); in [5], 0.403 (inactive); in [6], -0.113 (inactive); in [7], -0.126. The z-score in [8] is -1.26 (inactive); in assay [9] it was -0.426 (inactive); in assay [10], -2.7; in [11], -0.0446; in assay [12], -0.277; in [13], 1.15. The z-score in assay [14] was 0.471; in [15], -0.584; in [16], 0.289; in [17] it was 0.201 (inactive); in assay [18], 0.515; in [19], -0.353. In [20], the z-score was 0.108 (inactive). Further, in assay [2], the composite z-score was -0.147.
Take `CC(C)=CCCC(C)=CCON=C1C[C@@H](O)[C@@H](O)[C@@H]2[C@@H]3C(=O)N([C@@H](C)c4ccccc4)C(=O)[C@@H]3CC[C@H]12`: the z-score in assay [1] was -0.125 (inactive); in assay [3], 11.1 (active); in assay [4] it was 0.362 (inactive); in assay [5], 1.3 (inactive); in assay [6] it was -0.944 (inactive); in assay [7] it was 1.27. Further, the z-score is -1.06 (inactive) in assay [8]; -0.306 (inactive) in assay [9]; -4.23 in assay [10]; 0.0319 in [11]; 0.2 in [12]; 0.446 in assay [13]. The z-score in assay [14] is -2.88; in assay [15] it was -0.0017; in assay [16], 0.374; in assay [17], 1.08 (inactive); in [18], 0.0351; in assay [19] it was -1.78. Moreover, the z-score in assay [20] was -1.38 (inactive). In [2], this molecule came in with a composite z-score of -0.0603.
Consider `C=CCN(C(=O)C(c1cccs1)N(C(=O)/C=C\C(=O)O)c1ccc(CCO)cc1)c1ccc(OC)cc1` (stereo not given), for which the z-score in assay [1] was 2.16 (inactive) and 0.76 (inactive); in assay [3], 1.73 (inactive) and -1.02 (inactive); in assay [4], 0.0371 (inactive) and -0.3 (inactive); in assay [5], -0.0439 (inactive) and 0.347 (inactive); in assay [6], 0.454 (inactive) and -0.0131 (inactive); in assay [7] it was 0.749 and 0.862. The z-score in [8] is -0.147 (inactive) and -0.268 (inactive); in assay [9] it was -0.649 (inactive) and -1.34 (inactive); in assay [10], 0.137 and -0.261; in assay [11], -0.256 and 1.54; in [12], 0.015 and -0.199; in [13], 1.35 and 0.76. Moreover, the z-score in assay [14] is 1 and -0.0823; in assay [15], 1.2 and -0.0106; in assay [16], 0.417 and 0.583; in assay [17], 0.249 (inactive) and 1.26 (inactive); in [18], 0.201 and 0.0752; in assay [19], -1.07 and 1.18. The z-score in assay [20] was 0.307 (inactive) and 0.0568 (inactive). Moreover, in assay [2], the composite z-score was -0.0186 and -0.229.
